Values without a mark were called inactive. Inconclusive results are not listed. Calls of active or inactive are those of the source. Calls follow the shape of the dose curve; as a rule, active = well fitted curve in the direction sought with a large enough effect in the repeat runs; inconclusive = weak or mixed curves; inactive = no such curve, though single readings can be large; an effect the other way counts as inactive or inconclusive.

Experiment [1] in a line: A CellTox Green Cytotoxicity Assay to monitor cytotoxicity in HEK293 cells - 32 hour (AID 1224881). Also: nearly all actives have a fitted effect of over 40% in size. The procedure, abridged: (§1)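 Each value comes from one timepoint of a single continuous run in which HEK293 cells with CellTox Green were exposed to compound for up to 40 h at 37 C, dye fluorescence rising with cell death.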
Experiment [2] can be described thus: A CellTox Green Cytotoxicity Assay to monitor cytotoxicity in HepG2 cells - 0 hour (AID 1224882). Also: nearly all actives have a fitted effect of over 35% in size. The procedure, abridged: (§2)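 Continuous culture of HepG2 cells with a membrane-impermeant DNA dye; rising fluorescence marks dead cells. Compound exposure lasted up to 40 h at 37 C, with reads every 8 h from 0 h.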
Experiment [3] is described as follows: A CellTox Green Cytotoxicity Assay to monitor cytotoxicity in HEK293 cells - 8 hour (AID 1224884). Also: nearly all actives have a fitted effect of over 35% in size. The procedure, abridged: as §1
A short description of experiment [4]: qHTS RealTime-Glo MT Cell Viability Assay in HepG2 cells - 16 hour (AID 1224885). Also: nearly all actives have a fitted effect of over 50% in size. In short, it runs like this:
(§3)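 Compound treatment began 5 h after plating HepG2 cells (600/well) with NanoLuc luciferase and prosubstrate. Plates stayed at 37 C for 40 h; luminescence was captured at six time points, 0 h through 40 h.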

Experiment [5] can be described thus: qHTS RealTime-Glo MT Cell Viability Assay in HEK293 cells - 24 hour (AID 1224886). Also: nearly all actives have a fitted effect of over 50% in size. As to activity change, negative = cytotoxicity: top concentration of the series differs between compounds. The procedure, abridged:
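Quantitative high-throughput screen of the Tox21 10K library in HEK293: cells and RealTime-Glo reagents plated together, compound added at 5 h, luminescence monitored through 40 h at 37 C.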
A general note: In qHTS, concentration-response curves come from the screen itself.

The nature of experiment [6]: qHTS RealTime-Glo MT Cell Viability Assay in HEK293 cells - 8 hour (AID 1224887). Also: nearly all actives have a fitted effect of over 50% in size. As to activity change, negative = cytotoxicity: top concentration of the series differs between compounds. The procedure, abridged:
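qHTS format; HEK293 cells with NanoLuc/prosubstrate reagent, 37 C/5% CO2 for 5 h pre-dosing; compounds 23 nL in DMSO; luminescence at each time point reflects viable cells.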

The nature of experiment [7]: A CellTox Green Cytotoxicity Assay to monitor cytotoxicity in HEK293 cells - 16 hour (AID 1224888). Also: nearly all actives have a fitted effect of over 35% in size. The procedure, abridged: as §1
Experiment [8] can be described thus: qHTS RealTime-Glo MT Cell Viability Assay in HepG2 cells - 0 hour (AID 1224889). Also: nearly all actives have a fitted effect of over 50% in size. In short, it runs like this: as §3
Experiment [9] can be described thus: A CellTox Green Cytotoxicity Assay to monitor cytotoxicity in HepG2 cells - 8 hour (AID 1224890). Also: nearly all actives have a fitted effect of over 45% in size. The procedure, abridged:
as §2

A short description of experiment [10]: A CellTox Green Cytotoxicity Assay to monitor cytotoxicity in HepG2 cells - 32 hour (AID 1224883). Also: nearly all actives have a fitted effect of over 50% in size. In short, it runs like this:
as §2
% is scaled to controls: 0 for no effect and ±100 for the full control effect; potency is read from the fitted curve at half-maximal effect.

As to `C=C(C)C(=O)OCCO`, the Potency entry in [1], in [2], in [3], in experiment [4], in experiment [5] and in experiment [6] was “inactive” in each case. Moreover, the Potency entry in experiment [7], in experiment [8] and in [9] was “inactive” each time.
`CN(C)CCCN1c2ccccc2Sc2ccccc21`: the Potency result in experiment [1], in experiment [2], in experiment [3], in experiment [4], in experiment [5] and in [6] was “inactive” each time. The Potency result in experiment [9] was “inactive”.
For the compound `Cc1[nH]c(C)c(Cl)c(=O)c1Cl`, the figures for the cytotoxicity increase in [1], in [3] and in experiment [9] were -3.98% [at 15.8 µM], -1.54% [at 15.8 µM] and -4.87% [at 15.8 µM], respectively. The cytotoxicity in experiment [2] is -3.1% [at 15.8 µM]. The activity change, negative = cytotoxic in experiment [4] is 0.907% [at 15.8 µM]. Also, the activity change, negative = cytotoxicity is -19.4% [at 15.8 µM] in experiment [5], -23.4% [at 15.8 µM] in experiment [6] and -1.76% [at 15.8 µM] in [8].
Take `CCCCCCCN`: the Potency result in experiment [1], in experiment [2], in [4], in experiment [5], in [6] and in experiment [7] was “inactive” throughout. Also, the Potency result in experiment [8] and in experiment [9] was “inactive” in each case.
As for `CC(C)CC(=O)C1C(=O)c2ccccc2C1=O`, the Potency entry in experiment [1], in [2], in experiment [4], in experiment [5], in experiment [7] and in experiment [8] was “inactive” each time. In experiment [9], the Potency result was “inactive”.
For the compound `Cc1ccccc1S(=O)(=O)O`, the Potency result in [1], in experiment [2], in [3], in experiment [4], in [5] and in [6] was “inactive” each time. Moreover, the Potency result in experiment [7], in experiment [8] and in [9] was “inactive” throughout.
Turning to `O=C(Nc1ccc(S(=O)(=O)N2CCOCC2)cc1)c1cc(Cl)ccc1NS(=O)(=O)c1ccc(Cl)s1`, the Potency in experiment [1] was 23.9 µM (active); in [2], 21.3 µM (active); in experiment [3], 23.9 µM (active); in [7], 23.9 µM (active); in experiment [9] it was 26.8 µM (active). In addition, the Potency result in experiment [5] and in experiment [6] was “inactive” each time.
In the case of `N=c1ccn2c(n1)O[C@H]1[C@H](O)[C@@H](CO)O[C@H]12`, the Potency result in [1], in experiment [2], in experiment [4], in experiment [5], in experiment [6] and in experiment [7] was “inactive” throughout. Moreover, the Potency entry in [8] and in experiment [9] was “inactive” throughout.
Take `CCOC(=O)C1=C[C@]2(CC)CCCN3CCc4c(n1c1ccccc41)[C@@H]32`: the Potency result in experiment [1], in experiment [2], in experiment [3], in experiment [4], in [5] and in [6] was “inactive” throughout. Besides, the Potency result in [7] and in experiment [8] was “inactive” each time.
Turning to `O=C1[C@H]2CCCC[C@H]2C(=O)N1CCCCN1CCN(c2nsc3ccccc23)CC1`, the Potency entry in [1], in experiment [2], in experiment [3], in experiment [4], in [7] and in experiment [8] was “inactive” throughout.
As to `COC(=O)C1=C(C)NC(COC(N)=O)=C(C(=O)OC(C)C)C1c1cccc(Cl)c1Cl` (stereo not given), the Potency result in experiment [1], in experiment [2], in [3], in experiment [7] and in experiment [9] was “inactive” throughout. Moreover, the Potency was 23.9 µM (active) in experiment [4], 26.8 µM (active) in [5] and 1.9 µM (active) in experiment [8].
For `CCCCCCc1ccc(-c2ccc(C#N)cc2)cc1`, the Potency entry in [1], in experiment [2], in experiment [3], in [4], in experiment [5] and in experiment [6] was “inactive” each time. The Potency result in experiment [7], in [8] and in experiment [9] was “inactive” each time.
For `CCN(CC)CCNc1ccc(CNC=O)c2sc3ccc(OC)cc3c(=O)c12`, the Potency result in experiment [1], in experiment [2], in experiment [3], in experiment [7] and in experiment [9] was “inactive” throughout. Further, the Potency was 21.9 µM (active) in experiment [4], 19.5 µM (active) in [5] and 34.7 µM (active) in [6].
With `COc1ccc(C(=O)c2ccc(OC)cc2O)c(O)c1`, the Potency result in experiment [2], in [10], in [3], in experiment [4] and in experiment [9] was “inactive” in each case. Moreover, the Potency in experiment [5] was 24.7 µM (active).
In the case of `CCCCCCCCCCCCN1CCCCCC1=O`, the Potency result in [1], in experiment [3], in experiment [4], in experiment [7] and in experiment [8] was “inactive” each time.
Take `COc1ccc2cccc(CCNC(C)=O)c2c1`: the Potency result in [1], in [3], in experiment [4], in experiment [5] and in experiment [6] was “inactive” in each case.
Regarding `CCCCCCCCCCCCCCCCCCOS(=O)(=O)O`, the Potency entry in [2], in experiment [4], in [6] and in experiment [8] was “inactive” in each case.
Take `CNCCCCOc1ccccc1Cc1ccccc1`: the Potency in [10], in [5] and in experiment [9] was 21.3 µM (active) each time. Moreover, the Potency entry in experiment [3] and in [8] was “inactive” each time.
In the case of `CN(Cc1ccc(C(C)(C)C)cc1)Cc1cccc2ccccc12`, the Potency entry in [2], in [10], in experiment [3], in [4], in experiment [5] and in experiment [6] was “inactive” throughout. In addition, the Potency entry in experiment [8] and in experiment [9] was “inactive” each time.
For `Clc1ccc2c(c1)CCc1cccnc1C2=C1CCNCC1`, the Potency entry in experiment [2], in experiment [3], in [4], in [6], in experiment [8] and in experiment [9] was “inactive” in each case. Moreover, the Potency in experiment [10] was 23.9 µM (active).
In the case of `C=CC(=O)OCCOCCOC(=O)C=C`, the Potency result in experiment [2], in experiment [3], in [6], in experiment [7], in experiment [8] and in experiment [9] was “inactive” each time. The Potency in [10] is 49.2 µM (active); in experiment [5] it was 31 µM (active).
Consider `CN1CCC(N(Cc2cccs2)c2ccccc2)CC1`, for which the Potency in experiment [1] is 21.3 µM (active); in experiment [10], 21.3 µM (active); in experiment [3], 19 µM (active). Further, the Potency result in [4], in experiment [5], in [6] and in experiment [8] was “inactive” each time.
In the case of `CNCCCN1c2ccccc2CCc2ccccc21`, the Potency result in experiment [2], in [3], in [4], in experiment [6], in experiment [7] and in experiment [8] was “inactive” in each case. In [9], the Potency result was “inactive”. The Potency in experiment [10] was 26.8 µM (active).

(Values after PubChem BioAssay (Tox21).)
